Assay results as given in the supplement of paper PMC9262897, “Low-cost anti-mycobacterial drug discovery using engineered E. coli” (Nature Communications, 2022).
Where a name gives a salt, the structure may show the parent alone. ± gives the standard deviation of the averaged measurements.

tested on: E. coli TESEC Alr+ wild-type control; assay: growth (OD600 after 10 h); higher = more growth (less inhibition); conditions: compound 0.1 mM; raw OD600 reference: median of DMSO wells 0.49, cell-free background 0.052
Experimental: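 TESEC Mtb Alr E. coli (ΔaraC ΔtolC ΔentC Δalr ΔdadX, arabinose-inducible Mtb Alr) or the Alr+ wild-type control strain, grown in defined M9-fructose medium without D-alanine in 96-well plates with Prestwick library compounds at 0.1 mM and 1% DMSO. Low Alr induction is 0.1 µM arabinose and high induction is 10 mM arabinose.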

| SMILES | growth |
| --- | --- |
| COc1cc(C(=O)NS(=O)(=O)c2ccccc2C)ccc1Cc1cn(C)c2ccc(NC(=O)OC3CCCC3)cc12 [Zafirlukast] | 0.189 ± 0.01 |
| NNc1nncc2ccccc12 [Hydralazine hydrochloride] | 0.448 ± 0.049 |
| Nc1c2c(nc3ccccc13)CCCC2O (racemic) [Hydroxytacrine maleate (R,S)] | 0.612 ± 0.088 |
| CCN(CC)CCOC(=O)C1(C2CCCCC2)CCCCC1 [Dicyclomine hydrochloride] | 0.46 ± 0.008 |
| O=C(Oc1cccc2cccnc12)c1ccccc1 [Benzoxiquine] | 0.505 ± 0.036 |
| O=C1CC2(CCCC2)CC(=O)N1CCCCN1CCN(c2ncccn2)CC1 [Buspirone hydrochloride] | 0.454 ± 0.019 |
| CCN(CC)C(=O)C1(c2ccccc2)CC1CN (stereo not given) [Milnacipran hydrochloride] | 0.547 ± 0.052 |
| CCN(CC)CC#CCOC(=O)C(O)(c1ccccc1)C1CCCCC1 (stereo not given) [Oxybutynin chloride] | 0.41 ± 0.043 |
| C[C@]12C=CC(=O)C=C1CC[C@H]1[C@@H]3C[C@@H](O)[C@](O)(C(=O)CO)[C@@]3(C)C[C@H](O)[C@@]12F [Triamcinolone] | 0.451 ± 0.037 |
| O=C(CCCCC(=O)Nc1c(I)cc(I)c(C(=O)O)c1I)Nc1c(I)cc(I)c(C(=O)O)c1I [Iodipamide] | 0.527 ± 0.092 |
| CCN(CCO)CCCC(C)Nc1ccnc2cc(Cl)ccc12 (stereo not given) [Hydroxychloroquine sulfate] | 0.54 ± 0.024 |
| Cc1ccsc1/C=C/C1=NCCCN1C [Morantel tartrate] | 0.513 ± 0.029 |
| Cc1noc(NS(=O)(=O)c2ccc(N)cc2)c1C [Sulfisoxazole] | 0.588 ± 0.015 |
| C=CCOc1ccccc1OCC(O)CNC(C)C (stereo not given) [Oxprenolol hydrochloride] | 0.554 ± 0.095 |
| CCOc1ccc2c(c1)C(C)=CC(C)(C)N2 [Ethoxyquin] | 0.3809 ± 0.0031 |
| CC1Cc2ccccc2N1NC(=O)c1ccc(Cl)c(S(N)(=O)=O)c1 (stereo not given) [Indapamide] | 0.497 ± 0.015 |
| CCC(=O)OCC(=O)[C@@]1(OC(=O)CC)[C@H](C)C[C@H]2[C@H]3[C@H]([C@@H](O)C[C@@]21C)[C@@]1(C)C=CC(=O)C=C1C[C@H]3Cl [Alclometasone dipropionate] | 0.492 ± 0.04 |
| Cc1scc2c1N(C(=O)CN1CCN(C)CC1)c1ccccc1NC2=O [Telenzepine dihydrochloride] | 0.545 ± 0.024 |
| O=C1CC[C@@H](C(=O)N2CSC[C@H]2C(=O)O)N1 [Pidotimod] | 0.536 ± 0.1 |
| CCC1NC(=O)c2cc(S(N)(=O)=O)c(Cl)cc2N1 (stereo not given) [Quinethazone] | 0.463 ± 0.013 |

| SMILES | growth |
| --- | --- |
| CN1CCCN(C(c2ccccc2)c2ccc(Cl)cc2)CC1 (stereo not given) [Homochlorcyclizine dihydrochloride] | 0.498 ± 0.047 |
| C1N2CN3CN1CN(C2)C3 [Methenamine] | 0.59 ± 0.14 |
| CC(C)(O/N=C(\C(=O)N[C@@H]1C(=O)N2C(C(=O)[O-])=C(C[n+]3ccccc3)CS[C@H]12)c1csc(N)n1)C(=O)O [Ceftazidime pentahydrate] | 0.0473 ± 0.00053 |
| CC(C(O)c1ccc(O)cc1)N1CCC(Cc2ccccc2)CC1 (stereo not given) [Ifenprodil tartrate] | 0.453 ± 0.037 |
| CCN(CC)CCNC(=O)c1ccc(N)cc1 [Procainamide hydrochloride] | 0.634 ± 0.046 |
| CC[C@H]1OC(=O)[C@H](C)[C@@H](O[C@H]2C[C@@](C)(OC)[C@@H](O)[C@H](C)O2)[C@H](C)[C@@H](O[C@@H]2O[C@H](C)C[C@H](N(C)C)[C@H]2O)[C@](C)(O)C[C@@H](C)CN(C)[C@H](C)[C@@H](O)[C@]1(C)O [Azithromycin] | 0.0526 ± 0.00017 |
| OC(CCN1CCCCC1)(c1ccccc1)C1CCCCC1 (stereo not given) [Trihexyphenidyl-D,L Hydrochloride] | 0.452 ± 0.031 |
| CN1C(C(=O)Nc2ccccn2)=C(O)c2ccccc2S1(=O)=O [Piroxicam] | 0.4032 ± 0.0031 |
| c1ccc(CN(CC2=NCCN2)c2ccccc2)cc1 [Antazoline hydrochloride] | 0.5 ± 0.083 |
| CCCc1nc2c(C)cc(-c3nc4ccccc4n3C)cc2n1Cc1ccc(-c2ccccc2C(=O)O)cc1 [Telmisartan] | 0.505 ± 0.043 |
| Nc1nc(F)nc2c1ncn2[C@@H]1O[C@H](CO)[C@@H](O)[C@@H]1O [Fludarabine] | 0.626 ± 0.044 |
| CN1CCOC(c2ccccc2)c2ccccc2C1 (stereo not given) [Nefopam hydrochloride] | 0.543 ± 0.081 |
| NCCCC(O)(P(=O)(O)O)P(=O)(O)O [Alendronate sodium] | 0.514 ± 0.051 |
| Clc1ccccc1C(c1ccccc1)(c1ccccc1)n1ccnc1 [Clotrimazole] | 0.0507 ± 0.0011 |
| O=C1c2cccc(O)c2C(=O)c2c(O)cccc21 [1,8-Dihydroxyanthraquinone] | 0.383 ± 0.011 |
| CC(N/C(=N\C#N)Nc1ccncc1)C(C)(C)C (stereo not given) [Pinacidil] | 0.446 ± 0.031 |
| COc1ccc2c(c1)c(CC(=O)OCC(=O)O)c(C)n2C(=O)c1ccc(Cl)cc1 [Acemetacin] | 0.363 ± 0.021 |
| O=C(O)c1ccccc1C(=O)Nc1ccc(S(=O)(=O)Nc2nccs2)cc1 [Phthalylsulfathiazole] | 0.47 ± 0.037 |
| c1ccc2c(c1)CCCC2C1=NCCN1 (stereo not given) [Tetrahydrozoline hydrochloride] | 0.479 ± 0.063 |
| Cc1nnc(NS(=O)(=O)c2ccc(N)cc2)s1 [Sulfamethizole] | 0.462 ± 0.018 |
